PubChem BioAssay AID1159580 (chemical genetic matrix, 2015)
Several values for one entry are separate records, joined by “and”; a condition that tells them apart may be missing. Identical values can stand only once. The whole screen tested about 5,500 compounds, of which about 2,000 (36%) were called active. Roughly 18% stayed inconclusive and do not appear here. Cut-off read from the data, not from the text of the source: active = normalized growth mostly below about 0.91 (no sharp cut-off); inconclusive = no clear call, values can overlap the other calls; inactive = mostly above about 0.92. Some of the results follow.

Experiment: chemical genetic growth profiling, strain panel (AID 1159580);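 note: tested at 20 µM; growth read once vehicle control cultures reached saturation at 30 °C; 1 = growth at the plate median or of vehicle wells; lower values mean less growth of the strain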
Conditions: S. cerevisiae deletion strains, growth OD
[1] = locus YAL013W, strain DEP1, active compounds read low
[2] = locus YNL322C, strain KRE1, active compounds read low
[3] = locus YPL055C, strain LGE1, active compounds read low

Measured: normalized growth

O=c1ccc2ccccc2o1
inactive: [1] 1.02 | locus YAL021C, strain ccr4, active compounds read low 1.01 | locus YAL026C, strain drs2, active compounds read low 0.993 | locus YAL030W, strain snc1, active compounds read low 0.99 | locus YBL061C, strain skt5, active compounds read low 0.988 | locus YBR009C, strain hhf1, active compounds read low 0.939 | locus YBR021W, strain FUR4, active compounds read low 1 | locus YBR023C, strain chs3, active compounds read low 0.996 | locus YBR171W, strain sec66, active compounds read low 0.974 | locus YBR229C, strain ROT2, active compounds read low 1.02 | locus YBR231C, strain swc5, active compounds read low 0.964 | locus YBR279W, strain paf1, active compounds read low 0.999 | locus YCL011C, strain gbp2, active compounds read low 0.993 | locus YCL016C, strain dcc1, active compounds read low 1.03 | locus YCL029C, strain bik1, active compounds read low 0.992 | locus YCL069W, strain vba3, active compounds read low 0.98 | locus YCR088W, strain abp1, active compounds read low 0.982 | locus YDL005C, strain med2, active compounds read low 0.976 | locus YDL035C, strain GPR1, active compounds read low 1.01 | locus YDL040C, strain nat1, active compounds read low 0.984 | locus YDL074C, strain BRE1, active compounds read low 1.01 | locus YDL101C, strain DUN1, active compounds read low 1.03 | locus YDL134C, strain PPH21, active compounds read low 1.03 | locus YDL185W, strain tfp1, active compounds read low 0.982 | locus YDL192W, strain arf1, active compounds read low 0.988 | locus YDR001C, strain nth1, active compounds read low 0.978 | locus YDR069C, strain doa4, active compounds read low 0.987 | locus YDR101C, strain arx1, active compounds read low 0.968 | locus YDR137W, strain rgp1, active compounds read low 0.968 | locus YDR150W, strain NUM1, active compounds read low 1 | locus YDR159W, strain sac3, active compounds read low 0.945 | locus YDR162C, strain NBP2, active compounds read low 1.04 | locus YDR195W, strain ref2 0.991 | locus YDR297W, strain sur2, active compounds read low 0.973 | locus YDR318W, strain mcm21, active compounds read low 1.01 | locus YDR334W, strain swr1, active compounds read low 0.926 | locus YDR335W, strain msn5, active compounds read low 0.985 | locus YDR388W, active compounds read low 0.988 | locus YDR392W, strain spt3, active compounds read low 0.956 | locus YDR502C, strain sam2, active compounds read low 0.963 | locus YEL003W, strain gim4, active compounds read low 0.957 | locus YEL037C, strain rad23, active compounds read low 0.977 | locus YEL061C, strain CIN8 (second series), active compounds read low 0.954 | locus YEL061C, strain CIN8, active compounds read low 1.01 | locus YER015W, strain faa2, active compounds read low 0.991 | locus YER016W, strain bim1, active compounds read low 0.986 | locus YER110C, active compounds read low 0.989 | locus YER111C, strain swi4, active compounds read low 0.982 | locus YER155C, strain BEM2 (second series), active compounds read low 0.937 | locus YER155C, strain BEM2, active compounds read low 1.02 | locus YER167W, strain BCK2, active compounds read low 1.02 | locus YFR010W, strain ubp6, active compounds read low 0.93 | locus YGL078C, strain dbp3, active compounds read low 0.992 | locus YGL086W, strain mad1, active compounds read low 0.981 | locus YGL167C, strain pmr1, active compounds read low 0.972 | locus YGL173C, strain kem1, active compounds read low 0.973 | locus YGL227W, strain vid30, active compounds read low 0.969 | locus YGL240W, strain doc1, active compounds read low 0.958 | locus YGL248W, strain PDE1, active compounds read low 1.04 | locus YGL253W, strain hxk2, active compounds read low 1.01 | locus YGR135W, strain pre9, active compounds read low 0.988 | locus YGR252W, strain gcn5, active compounds read low 1.02 | locus YHR013C, strain ard1, active compounds read low 1.05 | locus YHR027C, strain rpn1, active compounds read low 0.975 | locus YHR030C, strain SLT2, active compounds read low 1.02 and 0.992 | locus YHR079C, strain IRE1 (second series), active compounds read low 0.999 | locus YHR079C, strain IRE1, active compounds read low 0.957 | locus YHR094C, strain hxt1, active compounds read low 0.989 | locus YHR129C, strain ARP1, active compounds read low 1.02 | locus YHR142W, strain chs7, active compounds read low 1.03 | locus YHR200W, strain rpn10, active compounds read low 0.978 | locus YIL066C, strain RNR3, active compounds read low 1.02 | locus YIL073C, strain SPO22, active compounds read low 0.985 | locus YIL125W, strain kgd1, active compounds read low 1.01 | locus YIR030C, strain dcg1, active compounds read low 0.992 | locus YJL092W, strain hpr5, active compounds read low 0.996 | locus YJL095W, strain BCK1 (second series), active compounds read low 0.978 | locus YJL095W, strain BCK1, active compounds read low 1.06 and 0.982 | locus YJL115W, strain asf1, active compounds read low 0.972 | locus YJL129C, strain trk1, active compounds read low 0.985 | locus YJL134W, strain LCB3, active compounds read low 1.01 | locus YJL154C, strain vps35, active compounds read low 0.978 | locus YJL164C, strain tpk1, active compounds read low 0.977 | locus YJL166W, strain qcr8, active compounds read low 0.956 | locus YJL168C, strain set2, active compounds read low 0.995 | locus YJL187C, strain SWE1 (second series), active compounds read low 1.02 | locus YJL187C, strain SWE1, active compounds read low 0.982 | locus YJR043C, strain POL32, active compounds read low 1.02 | locus YJR066W, strain TOR1, active compounds read low 0.945 | locus YKL009W, strain mrt4, active compounds read low 1.12 | locus YKL068W, active compounds read low 1.01 | locus YKL085W, strain MDH1 (second series), active compounds read low 1.01 | locus YKL085W, strain MDH1, active compounds read low 1.01 | locus YKL160W, strain elf1, active compounds read low 1.02 | locus YKL190W, strain CNB1, active compounds read low 1.02 | locus YKR001C, strain vps1, active compounds read low 0.979 | locus YKR026C, strain gcn3, active compounds read low 0.972 | locus YKR091W, strain srl3, active compounds read low 0.983 | locus YLL001W, strain dnm1, active compounds read low 0.981 | locus YLL026W, active compounds read low 0.99 | locus YLL041C, strain sdh2, active compounds read low 0.998 | locus YLR027C, strain aat2, active compounds read low 0.993 | locus YLR039C, strain RIC1, active compounds read low 1.03 | locus YLR058C, strain SHM2, active compounds read low 1.03 | locus YLR102C, strain apc9, active compounds read low 0.987 | locus YLR113W, strain HOG1, active compounds read low 0.999 | locus YLR221C, strain rsa3, active compounds read low 0.952 | locus YLR258W, strain gsy2, active compounds read low 1.01 | locus YLR262C, strain YPT6 (second series), active compounds read low 0.965 | locus YLR262C, strain YPT6, active compounds read low 1.03 | locus YLR268W, strain sec22, active compounds read low 0.961 | locus YLR320W, strain mms22, active compounds read low 0.951 | locus YLR330W, strain CHS5, active compounds read low 1.03 | locus YLR342W, strain FKS1 (second series), active compounds read low 1.01 | locus YLR342W, strain FKS1, active compounds read low 1 | locus YLR357W, strain rsc2, active compounds read low 1.04 | locus YLR370C, strain arc18, active compounds read low 1 | locus YLR371W, strain rom2, active compounds read low 0.976 | locus YLR384C, strain iki3, active compounds read low 0.992 | locus YLR418C, strain cdc73, active compounds read low 1.03 | locus YML016C, strain PPZ1, active compounds read low 1.02 | locus YML032C, strain rad52, active compounds read low 0.999 | locus YML120C, strain ndi1, active compounds read low 0.95 | locus YML124C, strain tub3, active compounds read low 0.994 | locus YMR058W, strain fet3, active compounds read low 0.983 | locus YMR078C, strain ctf18, active compounds read low 0.989 | locus YMR125W, strain sto1, active compounds read low 0.998 | locus YMR129W, active compounds read low 0.989 | locus YMR205C, strain PFK2, active compounds read low 0.955 | locus YMR223W, strain ubp8, active compounds read low 1.04 | locus YMR231W, strain pep5, active compounds read low 0.971 | locus YMR307W, strain GAS1, active compounds read low 1.06 | locus YNL067W, strain RPL9B, active compounds read low 1.02 | locus YNL071W, strain lat1, active compounds read low 0.958 | locus YNL183C, strain NPR1, active compounds read low 0.949 | locus YNL209W, strain ssb2, active compounds read low 0.978 | locus YNL233W, strain BNI4, active compounds read low 1.02 | locus YNL248C, strain rpa49, active compounds read low 0.995 | locus YNL250W, strain rad50, active compounds read low 1.01 | locus YNL271C, strain bni1, active compounds read low 0.993 | locus YNL298W, strain CLA4, active compounds read low 0.993 | locus YNL307C, strain MCK1, active compounds read low 0.997 | locus YNL322C, strain KRE1 (second series), active compounds read low 0.98 | [2] 1.02 | locus YNR049C, strain mso1, active compounds read low 0.993 | locus YNR052C, strain pop2, active compounds read low 1.01 | locus YOL012C, strain htz1 1.37 | locus YOL147C, strain pex11, active compounds read low 0.99 | locus YOR001W, strain rrp6, active compounds read low 0.935 | locus YOR061W, strain CKA2, active compounds read low 1.02 | locus YOR069W, strain VPS5, active compounds read low 1.01 | locus YOR070C, strain gyp1, active compounds read low 0.994 | locus YOR080W, strain dia2, active compounds read low 0.981 | locus YOR083W, strain WHI5, active compounds read low 0.972 | locus YOR106W, strain vam3, active compounds read low 0.998 | locus YOR136W, strain idh2, active compounds read low 0.982 | locus YOR144C, strain elg1, active compounds read low 0.99 | locus YOR184W, strain ser1, active compounds read low 0.985 | locus YOR231W, strain MKK1, active compounds read low 0.988 | locus YOR265W, strain rbl2, active compounds read low 0.987 | locus YOR270C, strain vph1, active compounds read low 0.981 | locus YOR290C, strain snf2, active compounds read low 1.01 | locus YOR316C, strain cot1, active compounds read low 1 | locus YPL051W, strain arl3, active compounds read low 1.03 | [3] 1.02 | locus YPL078C, strain atp4, active compounds read low 1.03 | locus YPL106C, strain sse1, active compounds read low 0.988 | locus YPL240C, strain hsp82, active compounds read low 0.983 | locus YPL256C, strain CLN2, active compounds read low 1 | locus YPR119W, strain clb2, active compounds read low 0.992 | locus YPR141C, strain kar3, active compounds read low 0.999 | locus YPR163C, strain tif3, active compounds read low 1 | locus YPR167C, strain met16, active compounds read low 1.03 | strain wtn01, active compounds read low 0.962

O=Nc1ccc2oc(=O)ccc2c1
active: locus YGR229C, strain SMI1, active compounds read low 0.846
inactive: [1] 0.945 | locus YAL040C, strain CLN3, active compounds read low 0.985 | locus YCL061C, strain MRC1 (second series), active compounds read low 0.973 | locus YDR363W, strain ESC2, active compounds read low 0.917 | locus YER002W, strain NOP16, active compounds read low 1.01 | locus YGR078C, strain PAC10, active compounds read low 0.98 | locus YMR263W, strain SAP30, active compounds read low 0.989 | locus YNL175C, strain NOP13, active compounds read low 0.994 | locus YNL197C, strain WHI3, active compounds read low 0.989 | locus YNL224C, strain SQS1, active compounds read low 0.995 | [2] 1 | locus YOR083W, strain WHI5 (second series), active compounds read low 0.906 | [3] 0.896 | locus YPL241C, strain CIN2, active compounds read low 0.999
